Source: PubChem BioAssay (NCI)
About 83,000 compounds went through this panel and 20% of them were active in at least one assay; those are over-represented in the sample as a whole.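 Activity criterion: percent growth below 10, measured after cells in 96-well plates were exposed to a single compound concentration for 48 hours.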 Unmarked numbers belong to inactive results. Active and inactive are the calls of the source.

Columns and labels:
Test in all cases: NCI-60 one-dose screen, 48 h (100 = growth as untreated, 0 = no growth, -100 = all killed)
[1] = system: T-47D breast; details: 10 µM
[2] = system: BT-549 breast; details: 10 µM unless noted
[3] = system: MDA-MB-435 melanoma; details: 10 µM unless noted
[4] = system: SW-620 colon; details: 10 µM unless noted
[5] = system: MCF7 breast; details: 10 µM unless noted
[6] = system: HCT-116 colon; details: 10 µM unless noted
[7] = system: HCC-2998 colon; details: 10 µM unless noted
[8] = system: KM12 colon; details: 10 µM unless noted

| SMILES | growth [1] | growth [2] | growth [3] | growth [4] | growth [5] | growth [6] | growth [7] | growth [8] |
| --- | --- | --- | --- | --- | --- | --- | --- | --- |
| Cc1ccc(-c2nnc(COc3ccc(-c4nnc(N)s4)cc3)o2)cc1 | 101% | 92.9% | 72.4% | 94.8% | 68.3% | 63.4% | 107% | 92.6% |
| O=C(N/N=C(\CS(=O)(=O)c1ccccc1)c1cc2cc(Br)ccc2oc1=O)c1ccccc1 | 94.1% | 102% | 100% | 102% | 98.2% | 104% | 103% | 105% |
| COc1ccc(NC(=O)c2ccc3c(c2)nc(-c2ccc(Cl)cc2)n3-c2cc(C(C)(C)C)[nH]n2)cc1 | 74.5% | 81.3% | 88.9% | 104% | 83% | 80.7% | 112% | 84% |
| CCOC(=O)c1c(Cl)c2c(n1Cc1ccc(OC)cc1)-c1oncc1CCC2 | 83.6% | 70.4% | 101% | 71.1% | 82.3% | 62.3% | 66.9% | 96.8% |
| O=C1CCC(N2C(=O)c3cccc(NCCOCCOCCNC(=O)c4cc5c(o4)C(=O)c4ccccc4C5=O)c3C2=O)C(=O)N1 (configuration not stated) | 4.87% (active) | -89.3% (active) | -92.1% (active) | -19.3% (active) | -61.3% (active) | -16.1% (active) | -61.7% (active) | -8.32% (active) |
| Cc1nc2cc(Nc3nc(NCCN)nc(Nc4ccc(F)cc4)n3)ccc2n1Cc1ccccc1 | 69.1% | 90% | 80.4% | 73.9% | 68.8% | 60.3% | 70.6% | 70.6% |
| Nc1cc(Br)c(-c2nnc(CCC(=O)c3nc4ccccc4[nH]3)o2)c(Br)c1 | 72.6% | 40.6% | 5.71% (active) | 72.1% | 18.9% | 53.3% | 78% | 69% |
| COC(=O)c1c2c(c(C)[n+]([O-])c1C)C(=O)C=C(NCc1ccc(F)c(Cl)c1)C2=O | -41.9% (active) | -96.9% (active) | -96.9% (active) | -29.6% (active) | -61.9% (active) | -48.6% (active) | -59.3% (active) | -16.5% (active) |
| CCCCc1ccc(NC(=O)C(F)(F)F)cc1 | 87.1% | 87.7% | 102% | 101% | 108% | 106% | 106% | 97.3% |
| O=S(=O)(Nc1ncccn1)c1ccc(Nc2ccc3nnc(-c4ccncc4)n3n2)cc1 | 101% | 106% | 108% | 93% | 104% | 108% | 111% | 101% |
| CCOC(=O)c1cn2c3c(cc(F)cc3c1=O)C(CC)c1ccccc1C2 (configuration not stated) | 93.1% | 96.7% | 93.9% | 107% | 90.3% | 102% | 93.7% | 102% |
| Clc1cccc(Cl)c1Nc1ccc2nnc(-c3ccncc3)n2n1 | 91.3% | 114% | 104% | 102% | 95.2% | 98.9% | 97.1% | 112% |
| CCCCC(=O)N/N=C/c1cc(I)cc(I)c1O | 52.1% | 55.2% | 56.7% | 54.6% | 41.5% | 15.1% | 66.5% | 53.2% |
| C=C(C)CCCC(C)CC#N (configuration not stated) | 92.7% | 95.9% | 104% | 115% | 99.3% | 97.5% | 104% | 95% |
| COc1cc(/C=C2\C(=O)N(c3c(Cl)cccc3Cl)c3ccccc32)cc(OC)c1O | 51.8% | 33.4% | 35.2% | 31.4% | 25.3% | 15.7% | 44.6% | 28.4% |
| CC(=O)c1cc(C)c(OC(=O)c2ccccc2)c(C)c1 | 74.9% | 97.6% | 95.2% | 103% | 105% | 93.7% | 100% | 104% |
| O=C1CCC(N2Cc3c(C#CCCCNC(=O)c4cc5c(o4)C(=O)c4ccccc4C5=O)cccc3C2=O)C(=O)N1 (configuration not stated) | 7.33% (active) | -94.8% (active) | -94.5% (active) | -34.7% (active) | -68.6% (active) | -25.5% (active) | -64.1% (active) | -1.98% (active) |
| COc1cc2nc(SCc3cc(OC)c(OC)c(OC)c3)n(-c3ccccc3OC)c(=O)c2cc1OC | 88.6% | 87.5% | 0.0693% (active) | 76.4% | 77% | 88% | 94.6% | 54.1% |
| COc1cc(-c2nc3ccccc3o2)cc(CN2CCN(c3ccccc3)CC2)c1O | 91.5% | 55.3% | -78% (active) | 94.3% | 60.6% | 56.4% | 85.5% | 49.8% |
| O=C(CCCCCCC(=O)Nc1ccc2c(c1)/C(=C/c1ccc[nH]1)C(=O)N2)NO | -0.107% (active) | 29.7% | -1.97% (active) | -27% (active) | 17.2% | -36.8% (active) | 3.74% (active) | -14.4% (active) |
| FC(F)(F)Oc1ccc2c(c1)C[C@H]1C[C@@H](c3ccoc3)N2O1 | 94.8% | 112% | 88.8% | 110% | 98.6% | 107% | 97.5% | 103% |
| COc1nc2c(cc1S(=O)(=O)c1ccccc1)CCc1c-2cnn1-c1ccccc1 | 40.4% | 78.7% | 69.3% | 89.9% | 75.5% | 72.4% | 98.1% | 100% |
| Cc1cccc2c(=O)c3c(sc12)c(NCCCN)nc1ccccc13 | 43.9% | 65.9% | -75.4% (active) | -72% (active) | -78.9% (active) | -92% (active) | -30.9% (active) | -64.4% (active) |
| FCOC(C(F)(F)F)C(F)(F)F | 97.9% | 103% | 103% | 101% | 101% | 103% | 104% | 103% |
| O=C(CCc1nnc2sc(-c3ccccc3)nn12)c1nc2ccccc2[nH]1 | 80.3% | 98.4% | 94.8% | 123% | 87% | 72.2% | 104% | 100% |
| Cc1nc2cc(Nc3nc(N4CCCCC4)nc(N4CCOCC4)n3)ccc2n1Cc1ccccc1 | -8% (active) | 63.2% | 52.8% | 44.1% | 65.5% | -49.9% (active) | 94.3% | 18.3% |
| O=C1C(Br)=C(c2ccccc2)C(=O)C(Br)=C1c1ccccc1 | 73.4% | 97.7% | 91.4% | 94.2% | 92.6% | 90.3% | 98.2% | 102% |
| Cc1ccc(C)c2c1sc1nc3nc4sc5ccccc5n4c(=N)c3c(=O)n12 | 78.9% | 115% | 121% | 108% | 51.1% | 91.6% | 94.6% | 101% |
| COc1cc(CNCCN2C(=O)c3ccc4c5c(ccc(c35)C2=O)C(=O)N(CCNCc2cc(OC)c(OC)c(OC)c2)C4=O)cc(OC)c1OC | -56.2% (active) | -93.8% (active) | -63.4% (active) | -87.3% (active) | -59.4% (active) | -99.7% (active) | -100% (active) | -92.5% (active) |
